# Where “and” joins values, the source holds several entries; their conditions need not be identical. Equal values may be shown once. Hit rate of the full screen: of about 330,000 compounds, about 5,800 (1.8%) were called active. Rule as the data show it: active = inhibition mostly above about 38% (no sharp cut-off); inactive = mostly below about 40%. The list comes from a sample in which actives are over-represented; it also holds similar structures and randomly drawn compounds.
# Target: Orexin/Hypocretin receptor type 1 (Homo sapiens) (UniProt O43613)
# Test: blocks the human orexin 1 receptor (AID 485270);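 also: 0% = agonist challenge alone and 100% = reference antagonist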
# Details: OX1R-expressing cells, FRET antagonist read-out; at 6.6 µM; stronger effect = higher value
# Chain of Orexin/Hypocretin receptor type 1 (Homo sapiens) (O43613 whole entry, looked up): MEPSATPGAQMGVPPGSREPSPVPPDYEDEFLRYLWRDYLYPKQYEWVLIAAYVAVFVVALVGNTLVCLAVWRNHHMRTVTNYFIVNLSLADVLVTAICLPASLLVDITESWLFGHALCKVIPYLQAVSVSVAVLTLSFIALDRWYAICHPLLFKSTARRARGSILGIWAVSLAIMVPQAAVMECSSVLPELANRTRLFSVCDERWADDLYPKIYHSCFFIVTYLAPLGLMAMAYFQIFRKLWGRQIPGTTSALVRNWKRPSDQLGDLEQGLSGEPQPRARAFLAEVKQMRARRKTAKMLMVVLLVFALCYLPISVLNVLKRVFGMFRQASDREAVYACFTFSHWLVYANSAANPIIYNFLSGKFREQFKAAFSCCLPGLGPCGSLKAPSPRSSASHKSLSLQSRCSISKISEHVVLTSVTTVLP
row,SMILES,inhibition
1,O=C1CCC/C=C/C[C@@H](CC(=O)N(CCO)Cc2ccccc2)C(=O)NC[C@H](c2ccccc2)O1,2.58% (inactive)
2,O=C(OCC(=O)N1CCCCCC1)c1ccc(Br)c(S(=O)(=O)N2CCOCC2)c1,7.11% (inactive)
3,O=C(Nc1cccc(S(=O)(=O)N2CCOCC2)c1)C12CC3CC(CC(C3)C1)C2,4.36% (inactive)
4,Cc1ccc(C(=O)C[n+]2cc(-c3ccccc3)n3c2CCCCC3)cc1,9.82% (inactive) and 16.5% (inactive)
5,CCCOc1ccc(/C(O)=C2/C(=O)C(=O)N(CCN(C)C)C2c2ccc(OC)c(OC)c2)cc1 (stereo not drawn),31.1% (inactive)
6,COc1ccc(OC)c(NC(=O)C2CCCN2S(=O)(=O)c2cccc3nsnc23)c1 (stereo not drawn),44.2% (active)
7,COc1ccccc1N(CCOc1ccccc1)S(=O)(=O)c1ccccc1,26.3% (inactive)
8,N/C(=N\OC(=O)CCc1ccccc1)c1ccc(Cl)cc1,18.5% (inactive)
9,O=C(O)C1CCCCC1C(=O)N1CCN(S(=O)(=O)c2ccc(F)cc2)CC1 (stereo not drawn),7.06% (inactive)
10,COc1ccc(N2CCN(c3ccc([N+](=O)[O-])cc3Cl)CC2)cc1,11.7% (inactive)
11,COc1ccc(CNc2nc(NCc3ccc(OC)cc3)c3ncn(C4CCCC4)c3n2)cc1,15.3% (inactive)
12,CCCN(CC1CC1)C(=O)COC(=O)c1ccc(C)cc1O,10.6% (inactive)
13,CCOc1ccccc1Nc1nnc(SCC(=O)NCC2CCCO2)s1 (stereo not drawn),6.79% (inactive)
14,CNC(=O)c1cccc2nc3ccccc3nc12,61.4% (active)
15,CC(=O)c1c(OCC(=O)N(C)C2CCCCC2)ccc2c(C)cc(=O)oc12,2.71% (inactive)
16,C[C@H](NS(=O)(=O)c1ccc(Cl)cc1)C(=O)OCC(=O)N1CCOCC1,1.59% (inactive)
17,C[C@@H]1CN([C@@H](C)CO)C(=O)c2cc(NC(=O)C3CC3)ccc2O[C@H]1CN(C)C,1.14% (inactive)
18,Cc1ccc([C@@H]2CC=C(C(=O)O)[C@H](c3cccc(Cl)c3)N2S(=O)(=O)c2ccc(C)cc2)cc1,82.9% (active)
19,CCCCOC(=O)CCCc1ccc([N+](=O)[O-])cc1[N+](=O)[O-],18.3% (inactive)
20,c1coc(CNc2ncnc3ccccc23)c1,37.9% (inactive)
21,Cc1[nH]n(-c2ccccc2)c(=O)c1/C=N/NC(=O)c1ccoc1C,17.4% (inactive)
22,C/C(=N\NC(=O)c1ccc2ccccc2c1)c1cccnc1,7.2% (inactive)

row,SMILES,inhibition
1,CC(=O)c1cccc(OCC(=O)OCC(=O)Nc2cc(S(=O)(=O)N3CCCCC3)ccc2C)c1,9.5% (inactive)
2,CCC(=O)OCCNc1nc(-c2ccccc2)nc2ccccc12,48.8% (active)
3,CCN(C(=O)CSc1nnnn1-c1ccc(OC)cc1)C1CCS(=O)(=O)C1 (stereo not drawn),8.67% (inactive)
4,CC(=O)c1ccc(-c2nnc(CCC(=O)N(C)Cc3cnc4ccccn34)o2)s1,40.1% (active)
5,Cc1ccc(S(=O)(=O)NCC(C)NS(C)(=O)=O)cc1 (stereo not drawn),4.32% (inactive)
6,Cc1n[nH]c(=O)c2c(NC(=O)COC(=O)c3ncc(Cl)c(Cl)c3Cl)oc(C)c12,52.6% (active)
7,O=C(O)C1CCCN(S(=O)(=O)c2cccc3cccnc23)C1 (stereo not drawn),4.71% (inactive)
8,Cc1ccc(S(=O)(=O)N2CCCC(C(=O)N3CCN(C)CC3)C2)cc1 (stereo not drawn),16.7% (inactive)
9,O=C(COC(=O)COc1cc(Cl)c(Cl)cc1Cl)NC1CC1,6.97% (inactive)
10,C=CC[C@@H](CC(=O)N[C@H](CO)Cc1ccccc1)C(=O)N[C@H](C)COC(=O)[C@@H](CC=C)Cc1ccc(F)cc1,20.2% (inactive)
11,CSc1ccc(/C=N\NC(=O)CC(=O)NC(C)C)cc1,9.93% (inactive)
12,CC(=O)Nc1ccc(NC(=S)NC(=O)c2ccc([N+](=O)[O-])c(C)c2)cc1,4.21% (inactive)
13,Cc1cc(NC(=O)CSc2nnnn2-c2ccc(F)cc2)no1,10.1% (inactive)
14,CC(NC(=O)COC(=O)c1ccc2ccccc2n1)c1ccccc1 (stereo not drawn),15.5% (inactive)
15,COc1ccc(Cl)cc1NC(=O)[C@@H]1CCCN1C(=O)c1cccs1,1.43% (inactive)
16,CC(C)(C)c1cnnn1-c1ccc([N+](=O)[O-])cc1,29.6% (inactive)
17,C=CCn1c(SCn2nnc3ccccc3c2=O)nnc1-c1ccc(Cl)cc1,25% (inactive)
18,O=C1CN(C(=O)COC(=O)/C=C/c2ccc(F)cc2)c2ccccc2N1,6.47% (inactive)
19,O=C(CCCN1C(=O)c2cccc3cccc(c23)C1=O)N1CCN(Cc2ccc3c(c2)OCO3)CC1,52.3% (inactive)
20,Cc1ccc(S(=O)(=O)N2[C@@H](c3cccc4ccccc34)C(C(=O)O)=C[C@H]2C(C)(C)C)cc1,46.2% (active)
21,Cc1ccc2c(c1)c1ncn(Cc3ccc(F)cc3)c(=O)c1n2C,8.56% (inactive)
22,Cc1c(NC(=O)CN(C)CC(=O)Nc2ccc(F)c(F)c2F)c(=O)n(-c2ccccc2)n1C,4.65% (inactive)

row,SMILES,inhibition
1,CN1CCN(/N=C/c2ccc(-c3ccc([N+](=O)[O-])cc3)o2)CC1,83.2% (active)
2,CN(CCOc1ccc(Br)cc1)CC(=O)Nc1cccc(S(=O)(=O)NC2=NCCC2)c1,18.8% (inactive)
3,CC(NC(=O)COC(=O)CCC(=O)c1ccc(Cl)cc1)c1ccccc1 (stereo not drawn),10.1% (inactive)
4,CC(=O)NC(CC(=O)Nc1ccc(S(=O)(=O)N2CCOCC2)cc1)c1ccccc1 (stereo not drawn),6.07% (inactive)
5,COc1ccc(CCNC(=O)COC(=O)c2cnc(Cl)c(Cl)c2)cc1,8.28% (inactive)
6,O=C(CCc1ccc(S(=O)(=O)N2CCOCC2)cc1)OCC(=O)c1ccc(Br)cc1,4.77% (inactive)
7,Cc1ccccc1N1CC(C(=O)Nc2ccc(S(=O)(=O)N3CCCC3)cc2)CC1=O (stereo not drawn),15.4% (inactive)
8,CN=C1C=C/C(=N/N=c2\ccn(O)cc2C)C=C1C,58.6% (active)
9,O=[N+]([O-])c1ccc(N/N=C2/CCCCC2c2ccccn2)c([N+](=O)[O-])c1 (stereo not drawn),49.2% (active)
10,COc1cccc(CC2(CO)CCCN(CC3=Cc4cc(OC)ccc4OC3)C2)c1 (stereo not drawn),25.7% (inactive)
11,Oc1ccc(N=Nc2nccs2)c(O)c1,58.9% (active)
12,C[C@@H]1C(c2ccc(F)cc2)=NN(c2ccc(Br)cc2)[C@H]1C(=O)N1CCOC1=O,13.5% (inactive)
13,COc1cc(OC)cc(-c2sc3ccc(OC)cc3c2-c2ccc3cc[nH]c3c2)c1,18.3% (inactive)
14,CCC(CO)Oc1cc(NC(=O)c2cccc3ccccc23)c2ncn(C(C)C)c2c1 (stereo not drawn),12.5% (inactive)
15,C=CC[C@H](CC(=O)NCCO)C(=O)N[C@@H](COC(=O)[C@@H](CC=C)Cc1ccc(F)cc1)Cc1c[nH]c2ccccc12,5.23% (inactive)
16,Fc1ccccc1/C=N/n1c(-c2cccnc2)n[nH]c1=S,11.6% (inactive)
17,CCOC(=O)CSc1nc(C)cc2c1C(=O)OC2,5.73% (inactive)
18,COc1ccc(NS(=O)(=O)c2cccc3nsnc23)cc1Cl,12.4% (inactive)
19,Cc1ccc(-c2c(C)n([O-])c3c([n+]2=O)CCC3)cc1,22.7% (inactive)
20,Cc1ccc(S(=O)(=O)NC2CCCCCC2)cc1,10.9% (inactive)
21,O=C(Nc1nccs1)C1CCCN1S(=O)(=O)c1cccc2cccnc12 (stereo not drawn),47.1% (active)
22,COc1cc(S(=O)(=O)N2CCN(C(=O)C3CC3)CC2)ccc1NC(C)=O,10.5% (inactive)

row,SMILES,inhibition
1,Fc1ccc(-n2c(Cc3ccccc3)nnc2SCc2nc(-c3ccc(Cl)cc3)no2)cc1,35% (active)
2,N#Cc1cc([N+](=O)[O-])ccc1NC(=O)COC(=O)c1cnccn1,30.6% (inactive)
3,Cc1cc(C)cc(NC(=O)C(OC(=O)c2ccc(O)cc2)c2ccccc2)c1 (stereo not drawn),9.51% (inactive)
4,CCOc1ccc(/C=C/C(=O)OCC(=O)c2ccccc2OC)cc1OC,62.2% (active)
5,CCn1c(C)nc2c1C(=O)c1ccccc1C2=O,99.7% (active)
6,Cc1ccc2c(c1)C1C[N+](C)(CC(=O)c3ccccc3)CCC1N2C(=O)c1ccccc1Cl (stereo not drawn),7.24% (inactive)
7,CN1CCN(/N=C/c2ccc(C#N)cc2)CC1,37.9% (inactive)
8,O=[N+]([O-])c1ccc(NCCCN2CCOCC2)c(Cl)c1,10.8% (inactive)
9,Cc1c(Cl)cnc(NC(=O)COC(=O)C2CCCC2)c1Cl,2.82% (inactive)
10,O=C1NC[C@@H](c2ccccc2)OC(=O)[C@H](Cc2ccc(F)cc2)CC/C=C/C[C@H]1CC(=O)N(CCO)Cc1ccccc1,28.2% (inactive)
11,Cc1ccc(S(=O)(=O)NCC(=O)NNC(=O)c2ccc(Br)cc2)cc1C,15.8% (inactive)
12,Clc1ccccc1SCc1nc2ccccc2[nH]1,24.1% (inactive)
13,NS(=O)(=O)c1ccc(CNC(=S)NC(=O)c2ccco2)cc1,4.56% (inactive)
14,CN1CCN(c2ccc(S(=O)(=O)Nc3ccccc3)cc2[N+](=O)[O-])CC1,27.9% (inactive)
15,CC(OC(=O)c1ccc([N+](=O)[O-])cc1)C(=O)NCC1CCCCC1 (stereo not drawn),18.2% (inactive)
16,CCOC(=O)CSc1ccccn1,2.08% (inactive)
17,Cc1ccc(S(=O)(=O)N2C3C=CC(C3)C2C(=O)O)cc1 (stereo not drawn),7.96% (inactive)
18,Cc1c(C(=O)OC(C)C)sc(NC(=O)c2cccnc2)c1C#N,54.5% (inactive)
19,O=C(NCc1ccco1)C1CCCN(S(=O)(=O)c2cnc[nH]2)C1 (stereo not drawn),6.51% (inactive)
20,N#Cc1c(NC(=O)CCCN2C(=O)c3ccccc3C2=O)oc(-c2ccccc2)c1-c1ccccc1,48.7% (active)
21,O=C(NCCC1=CCCCC1)c1ccc(-n2cncn2)cc1,2.77% (inactive)
22,CC(=O)Oc1ccc2c(c1)C(=O)c1ccccc1C2=O,30.9% (active)

# Reference: PubChem BioAssay AID485270 (The Scripps Research Institute Molecular Screening Center, 2010)
